Source: PubChem BioAssay (NCI)
This is part of a sample that, as a whole, favours compounds with a hit. Of some 83,000 tested, about 20% had one in any assay.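 Single-concentration screen, 48 h exposure, 96-well plates. Endpoint: percent growth. Below 10 = active.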 Activity calls are given as the source filed them.

tested on: HL-60(TB) leukemia; assay: NCI-60 one-dose screen, 48 h (100 = growth as untreated, 0 = no growth, -100 = all killed); conditions: 10 µM unless noted

Structure (SMILES)	growth
COc1cc(/C=C/c2cc(/C=C/c3ccc(O)c(OC)c3)[nH]c(=O)n2)ccc1O	61.3% (inactive)
COc1cc2c(c(OC)c1OC)C(=O)CC(c1cccc(C(=O)Nc3ccccc3Br)c1)O2 (stereo not given)	76.5% (inactive)
Cc1nc(-c2ccccc2)cc2c(O)c(C(=O)N/N=C/Cc3ccccc3)[nH]c(=O)c12	76.8% (inactive)
COc1cccc(NC(=O)NCCNc2nccc(-c3c(-c4ccc(F)cc4)nc4sccn34)n2)c1	92.7% (inactive)
Cc1ccnc2c(OCc3ccccc3)cccc12	111% (inactive)
Cc1cc(N(CCOS(C)(=O)=O)CCOS(C)(=O)=O)ccc1C=Nc1ccc(-c2nc(Cc3ccccc3)sc2C)cc1	4.95% (active)
COc1ccc(C(=O)NNc2nc(Cl)nc(N3CCN(C(c4ccccc4)c4ccccc4)CC3)n2)cc1	21.3% (inactive)
FC(F)(F)c1ccccc1-c1cn2c(ccc3ccccc32)n1	48.1% (inactive)
O=C(NCc1ccco1)C1CN(c2ccc(Cl)cc2)N(c2ccc(Cl)cc2)C1=O (stereo not given)	5.03% (active)
COc1ccc2nc(-c3ccccc3)cc(C(C)=O)c2c1	84.8% (inactive)
c1ccc(Sc2ncnc3ccccc23)cc1	74.1% (inactive)
CCN1C(=O)N(c2ccccc2)C2NC(=S)N(/N=C/C=C/c3ccccc3)C21 (stereo not given)	-26.4% (active)
CC(=O)C(/C=N/C(N)=O)=C(/C)O	104% (inactive)
C=C1C(=O)O[C@H]2[C@H]1CC/C(CNC(=O)C(C)c1ccc(CC(C)C)cc1)=C\CC[C@@]1(C)O[C@@H]21 (stereo not given in full)	-24.4% (active)
COc1cc2c(c(OC)c1OC)C(=O)CC(c1cccc(C(=O)Nc3ccc(C#N)cc3)c1)O2 (stereo not given)	47% (inactive)
COc1ccc(C(=S)N2CCN(c3ccc(Cl)cc3)CC2)cc1	89.7% (inactive)
CC(=O)N(O)c1ccc(/C=C/c2ccccc2)cc1	23.4% (inactive)
CN(C)CCCn1c2c(c3ccncc3c1=O)C(=O)c1ccccc1-2	-19.8% (active)
CCCCOS(=O)(=O)c1ccccc1	111% (inactive)
Cc1ccc(S(=O)(=O)c2ccc3[nH]c(=O)[nH]c(=O)c3c2)cc1	89.3% (inactive)

Structure (SMILES)	growth
CS(=O)(=O)Nc1cc(-c2ccc3ncnc(Nc4cccc(Cl)c4)c3c2)cnc1Cl	2.67% (active)
CCCCCC(=O)N(CCCC)CCCC	109% (inactive)
COC1NC(Cl)=C(C#N)C(C#N)(C#N)C1(C)C (stereo not given)	92.9% (inactive)
CC(C)(c1ccccc1)c1cc(O)c(C(C)(C)c2ccccc2)cc1O	-6.95% (active)
COC(=O)c1nc(=S)[nH]c(C(=O)OC)c1C(=O)c1ccccn1	97.9% (inactive)
Cn1c2ccccc2c2ccccc21	95.9% (inactive)
CCCCCCCC(=O)SCC/C=C/[C@@H]1CC(=O)NCc2nc(co2)C2=N[C@@](C)(CS2)C(=O)N[C@@H](C(C)C)C(=O)O1	8.71% (active)
CSc1[nH]c(=O)ncc1F	106% (inactive)
O=C(O)c1cc2cc(OCc3ccccc3)ccc2[nH]1	112% (inactive)
COc1ccc(-c2nnc(NC(=O)CN3CCN(c4cc5c(cc4F)c(=O)c(C(=O)O)cn5C4CC4)CC3)s2)cc1OC	111% (inactive)
Oc1c(CN2CCC(N3CCOCC3)CC2)cc(Cc2cc(CN3CCC(N4CCOCC4)CC3)c(O)c3ncccc23)c2cccnc12	-5.88% (active)
N=C(N)c1ccc(-c2ccc(-c3ccc(Cl)cc3)o2)o1	-53.5% (active)
Cc1ccc(-c2nc(N3CCCNCC3)c3oc(-c4ccccc4)nc3n2)cc1	-69.7% (active)
O=C(Nc1ccc(I)cc1)c1cc([N+](=O)[O-])ccc1O	20.6% (inactive)
CC(=O)Cc1cccnc1	82.4% (inactive)
Nc1cc(Br)c(-c2nnc(CCC(=O)c3nc4ccccc4[nH]3)o2)c(Br)c1	88% (inactive)
Clc1ccccc1Nc1nnc(-c2ccncc2)s1	79.1% (inactive)
CCOC(=O)c1ccc2c(c1)nc(/C=C/c1ccc(Cl)cc1)n2-c1cc(C(C)(C)C)[nH]n1	73.1% (inactive)
FC(F)(F)c1ccc(CNc2ccc(Cc3c[nH]c4ncc(Cl)cc34)cn2)cn1	4.54% (active)
COc1cc2c(cc1-c1c(C)noc1C)ncc1nc(C3CCCCC3)n(C3CCC(OC(F)F)CC3)c12 (stereo not given)	-25.1% (active)
